Compounds without any hit were thinned out: in the full panel of roughly 83,000, 20% have a hit.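 Note: values are percent growth. 100 is the growth of untreated cells, values between 100 and 0 indicate rising inhibition; between -100 and 0 indicates cell death.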 A number with no mark means an inactive call. The source made the active and inactive calls. How the source made its calls: active means growth percent below 10; inactive means the rest.
Columns and labels:
Assay in all cases: NCI-60 one-dose screen, 48 h (100 = growth as untreated, 0 = no growth, -100 = all killed)
Conditions in all cases: 10 µM unless noted
DU-145 prostate = tested on: DU-145 prostate
K-562 leukemia = tested on: K-562 leukemia
MALME-3M melanoma = tested on: MALME-3M melanoma
MDA-MB-231 breast = tested on: MDA-MB-231 breast
RXF 393 renal = tested on: RXF 393 renal
SF-268 CNS = tested on: SF-268 CNS
SF-295 CNS = tested on: SF-295 CNS
SF-539 CNS = tested on: SF-539 CNS
UACC-257 melanoma = tested on: UACC-257 melanoma
HCT-15 colon = tested on: HCT-15 colon
HT29 colon = tested on: HT29 colon
SNB-75 CNS = tested on: SNB-75 CNS
SNB-19 CNS = tested on: SNB-19 CNS
U251 CNS = tested on: U251 CNS
PC-3 prostate = tested on: PC-3 prostate
SK-MEL-5 melanoma = tested on: SK-MEL-5 melanoma
UACC-62 melanoma = tested on: UACC-62 melanoma
LOX IMVI melanoma = tested on: LOX IMVI melanoma
SK-MEL-28 melanoma = tested on: SK-MEL-28 melanoma
M14 melanoma = tested on: M14 melanoma

Row | Compound | growth (DU-145 prostate) | growth (K-562 leukemia) | growth (MALME-3M melanoma) | growth (MDA-MB-231 breast) | growth (RXF 393 renal) | growth (SF-268 CNS) [%] | growth (SF-295 CNS) | growth (SF-539 CNS) | growth (UACC-257 melanoma) [%] | growth (HCT-15 colon) | growth (HT29 colon) | growth (SNB-75 CNS) | growth (SNB-19 CNS) [%] | growth (U251 CNS) [%] | growth (PC-3 prostate) [%] | growth (SK-MEL-5 melanoma) | growth (UACC-62 melanoma) | growth (LOX IMVI melanoma) | growth (SK-MEL-28 melanoma) [%] | growth (M14 melanoma) [%]
1 | Fc1cc(-c2nnc3sc(-c4ccc(Cl)cc4Cl)nn23)c(Cl)cc1Cl | 92.7% | 107% | 52.3% | 74.8% | 65.4% | 71.5 | 78.4% | 108% | 85.1 | 90.7% | 72.1% | 49.1% | 79.5 | 75.5 | 94.4 | 67.4% | 92.3% | 96.2% | 69.3 | –
2 | O=c1[nH][n+](-c2ccc(Br)cc2)no1 | 57.9% | 10.9% | 60.3% | 68.7% | 105% | 32.8 | 21.3% | 7.06% (active) | 55 | 33.5% | 90% | 77.1% | 77.8 | 73.3 | 70.7 | 57.8% | 9.27% (active) | 7.47% (active) | 61.2 | 74
3 | C[C@]12CC[C@@H]3c4cc(OC(F)F)c(OS(N)(=O)=O)cc4CC[C@H]3[C@@H]1CC[C@@H]2O | 9.26% (active) | 12.3% | 26.4% | 43.3% | -5.44% (active) | 49.6 | 2.5% (active) | -3.28% (active) | 67.4 | 13.2% | 13.9% | -15.7% (active) | 48.4 | 28.2 | 25.5 | 6.56% (active) | 55.7% | 28.6% | 53.6 | –
4 | CCCCCCCCCCCCCCCCCCOc1ccccc1CC(=O)OCC[N+](CC)(CC)CC | 33.9% | 6.67% (active) | -8.97% (active) | -17.3% (active) | -16.9% (active) | 23.8 | 27.9% | 18.5% | 48.1 | 80.9% | 13.1% | 22.5% | 11.4 | 14.4 | 18.3 | -3.62% (active) | 21.4% | -57.6% (active) | 31.5 | –
5 | CN1CCN(c2ccc(-c3cc4c(Nc5ccc(F)c(Cl)c5)ncnn4c3)cn2)CC1 | 58.1% | 11.7% | 50.3% | 77.3% | 101% | 98.7 | 103% | 68% | 105 | 7.04% (active) | 16.1% | 72% | 96.2 | 82.5 | 94.2 | 100% | 106% | 85.2% | 87.6 | –
6 | Cc1cc2[nH]c(=O)c3c4ncccc4cn3c2cc1C | 35.6% | 3.34% (active) | 70.1% | 28.8% | 18.1% | 41.7 | -14.7% (active) | 26.7% | 108 | 5.25% (active) | -23.7% (active) | 99.4% | 50.2 | 24.1 | 57.1 | 70% | -8.94% (active) | -83.3% (active) | 95.1 | –
7 | Cc1cccc2c1S/C(=C/c1ccc([N+](=O)[O-])cc1)C2=O | 106% | 42.2% | 99.4% | 103% | 140% | 103 | 89.8% | 101% | 108 | 100% | 92.5% | 82.4% | 98.4 | 78.4 | 91.5 | 99.4% | 72.6% | 93.1% | 114 | –
